Results published in PubChem BioAssay AID624330 (Southern Research Specialized Biocontainment Screening …, 2012).
Values joined by “and” are separate entries in the source; they are usually repeats but may differ in a detail not shown here. Equal values may be shown once. The whole screen tested about 340,000 compounds, of which about 2,100 (0.62%) were called active.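 The calls were made as follows: active = first-screen hits whose inhibition reached a set limit at any dose in the follow-up dose series; inconclusive = inhibition above the set first-screen limit but never retested; inactive = the rest.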 Not all results are given here. Potency and affinity values are given separately.

target: Rac GTPase-activating protein 1 (Homo sapiens) (UniProt Q9H0H5); test: MgcRacGAP GTPase-activating activity inhibitors, confirmation, biochemical, ADP Hunter fluorescence, primary and confirmatory (AID 624330); conditions: MgcRacGAP-stimulated Rac1 GTP hydrolysis, at 30 µM, active compounds read high, GST-tagged Rac1 F28L mutant substrate;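 also: fluorescence reports GDP produced by GAP-driven GTP hydrolysis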
Sequence (Q9H0H5 whole entry, looked up): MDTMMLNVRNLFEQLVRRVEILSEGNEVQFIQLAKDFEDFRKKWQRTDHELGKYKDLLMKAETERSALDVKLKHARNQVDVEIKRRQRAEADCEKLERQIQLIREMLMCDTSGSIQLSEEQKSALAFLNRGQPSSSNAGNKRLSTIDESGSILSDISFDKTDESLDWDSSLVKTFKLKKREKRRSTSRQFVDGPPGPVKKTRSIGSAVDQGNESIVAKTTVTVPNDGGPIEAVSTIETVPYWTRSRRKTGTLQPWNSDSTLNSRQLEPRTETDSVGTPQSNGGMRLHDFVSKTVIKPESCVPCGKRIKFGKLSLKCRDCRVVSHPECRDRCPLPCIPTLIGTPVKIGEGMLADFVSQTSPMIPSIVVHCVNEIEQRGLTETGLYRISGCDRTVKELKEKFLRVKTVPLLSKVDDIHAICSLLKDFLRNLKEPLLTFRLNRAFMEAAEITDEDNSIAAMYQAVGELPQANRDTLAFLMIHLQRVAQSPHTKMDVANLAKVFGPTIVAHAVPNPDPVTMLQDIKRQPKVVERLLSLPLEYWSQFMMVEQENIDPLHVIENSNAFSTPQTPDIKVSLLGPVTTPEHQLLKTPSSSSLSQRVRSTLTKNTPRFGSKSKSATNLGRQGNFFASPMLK

inhibition, inactive:
O=C1CCc2cc(S(=O)(=O)Nc3ccc(F)cc3)cc3c2N1CC3 6.87%
N=C(N)c1ccc(O)cc1 3.97%
N=C(N)c1ccccc1 2.01% and 4.94%
O=[N+]([O-])/C=C\c1ccc(N2CCOCC2)cc1 24%
O=[N+]([O-])c1ccc(C=CC=Cc2ccccc2)cc1 5.54%
Cc1cccc(Cn2cc(/C=C/[N+](=O)[O-])c3ccccc32)c1 3.28%
O=[N+]([O-])/C=C/c1cn(Cc2ccccc2)c2ccccc12 4.89%
CS(=O)(=O)N(CC(=O)NCCSCc1ccco1)c1ccc(Cl)cc1 5.58%
Cc1ccc(N(CC2CO2)S(=O)(=O)c2ccc([N+](=O)[O-])cc2)cc1 (configuration not stated) 4.81%
COC(=O)c1ccc(NC(=O)C2CCN(C(=O)Nc3ccccc3)CC2)cc1 5.55%
O=[N+]([O-])c1cc(C(F)(F)F)ccc1N1CCN(CCO)CC1 4.15%
O=[N+]([O-])c1ccc(N2CCCC2)c([N+](=O)[O-])c1 6.43%
Cc1nn(CC(=O)Nc2ccc3c(c2)OCCO3)c(C)c1[N+](=O)[O-] 0.26%
CCOC(=O)/C=C/c1cnn(-c2ccccc2)c1 6.95%
O=C(O)/C=C/c1cnn(-c2ccccc2)c1 2.55%
CCN=C1S/C(=C\c2cc(Cl)c(OC)c(OC)c2)C(=O)N1CC 4.7%
O=C(NNS(=O)(=O)c1ccc(F)cc1)c1ccc(O)cc1 6.98%
COc1ccc(Cn2nnnc2CN2CCOCC2)cc1 7.47%
CCOC(=O)Cn1nnnc1CN1CCN(c2ccc(OC)cc2)CC1 14.7%
C=CCN(c1ccccc1)S(=O)(=O)c1cccc(C(=O)Nc2ncccc2O)c1 -0.92%
Cc1ccc(N(C(=O)Cn2nnc(-c3ccccc3F)n2)C(C(=O)NC2CCCC2)c2ccncc2)cc1 (configuration not stated) 6.05%
COc1ccc(OC)c(-c2csc(NC(=O)COC(=O)c3ccc(NC(=O)CC#N)cc3)n2)c1 5.16%
Cc1cc(C(=O)NC(C)C2CCCO2)cs1 (configuration not stated) -7.59%
CCCn1c(=O)c2ccccc2n2c(SCCOc3ccccc3)nnc12 4.68%
CCCn1c(=O)c2ccccc2n2c(SCC(N)=O)nnc12 18.7%
Cc1ccc(NC(=O)CN(C)S(=O)(=O)c2ccc3c(c2)n(C)c(=O)c(=O)n3C)cc1 7.39%
CCOC(=O)C(=NC(C)CC)NNc1ccc(Br)cc1 (configuration not stated) 9.58%
O=C(CN1CCN(C(=O)c2ccco2)CC1)Nc1cccc([N+](=O)[O-])c1 4.6%
O=[N+]([O-])c1ccc(S(=O)(=O)N2CCN(Cc3ccco3)CC2)cc1 15.9%
O=[N+]([O-])c1cccc(CN2CCN(c3ncccn3)CC2)c1 25.4%
O=[N+]([O-])c1ccc(N2CCN(Cc3cccc([N+](=O)[O-])c3)CC2)cc1 0.8%
O=[N+]([O-])c1cccc(CN2CCCCCC2)c1 10.9%
O=C(c1c(Cl)cccc1Cl)N1CCN(c2ncccn2)CC1 14.4%
O=C(c1ccco1)N1CCN(Cc2cccc(F)c2)CC1 14.6%
O=C(c1c(Cl)cccc1Cl)N1CCCCCC1 7.13%
C[C@H](NC(=O)C1CC(=O)N(c2ccc3c(c2)OCCO3)C1)C(=O)N1CCCCC1 (some centres not stated) 7.93%
CCC(CC)NC(=O)COC(=O)c1cc(Br)ccc1Cl 7.43%
CC(C)NC(=O)CN(Cc1ccc(F)cc1)C(=O)CCC(=O)Nc1ccccn1 4.82%
CC(=O)c1ccc(N=Nc2ccc(C)cc2)cc1 3.59%
COc1ccc(C(C)=O)cc1CN1C(=O)NC2(CCCCCC2)C1=O -0.57%
Cc1ccc(S(=O)(=O)N(C)CCN(C)S(=O)(=O)c2ccc(C)cc2)cc1 6.45%
Cc1cccc(OCC(=O)N(Cc2ccc(F)cc2)C2CCS(=O)(=O)C2)c1C (configuration not stated) 9.11%
O=C(N/N=C/C(Cl)=C/c1ccccc1)c1ccccn1 2.22%
COc1ccc(-c2csc3nc(C)n(-n4cccc4)c(=O)c23)cc1OC 2.59%
CCCCOC(=O)C1=C(C)Nc2ncnn2C1c1ccc(OCC)c(OC)c1 (configuration not stated) 4.44%
COC(=O)c1ccc(NC(=S)Nc2ccccc2)cc1 5.58%
O=C(NNC(=O)C1CC=CCC1)c1ccccc1O (configuration not stated) -10.1%
O=C(NC(=S)Nc1ccc(F)cc1)C1CCCCC1 6.1%
COC(=O)c1ccc(NC(=S)Nc2ccc3ccccc3c2)cc1 15.3%
O=C(Nc1nccs1)C1CC=CCC1 (configuration not stated) 0.32%
CC(=O)Nc1ccc(NC(=S)NC(=O)C2CCCC2)cc1 9.09%
Cc1nn(Cc2ccccc2)c(C)c1NC(=O)CSc1nnc(-c2cc(Cl)ccc2O)n1C 3.78%
COc1ccccc1-c1nnc(SCC(=O)c2c(N)n(C3CC3)c(=O)[nH]c2=O)o1 4.98%
O=C(CCC1CCCN(C(=O)c2ccc3c(c2)OCO3)C1)NCc1ccc(F)c(F)c1 (configuration not stated) 6.44%
CCCC(=O)Nc1c(-c2ccccc2)c(=O)c(C)nn1-c1ccccc1 -2.47%
Cc1cccc(NC(=O)CSCc2cc(=O)n3c(C)csc3n2)c1C -9.75%
CCOCCCNCC(=O)NC1(C)C2CCC(C2)C1(C)C (configuration not stated) 14.5%
CCOCCCNC(=O)C(=O)NCCCOCC 6.87%
CC(NC(=O)CNC(=O)c1cccc(Cl)c1)c1ccccc1 (configuration not stated) 0.16%
CCCCNc1c(-c2ccc(-c3ccc(C(C)=O)cc3)c(OC)c2)nc2cc(C)ccn12 4.91%
Cc1c(Cc2ccccc2)c(=O)oc2c(C)c(OCC(=O)N[C@@H](Cc3ccccc3)C(=O)O)ccc12 1.68%
C[C@@H]1CN([C@@H](C)CO)C(=O)c2cc(NC(=O)Nc3ccc4c(c3)OCO4)ccc2O[C@H]1CN(C)S(=O)(=O)c1cn(C)cn1 11.5%
